Assay outcomes as filed in PubChem.
DUX4 inh = blocks DUX4-driven transcriptional activation; 293T-iDUX4 ZSCAN4-Gaussia luciferase reporter, 24 h; stronger effect = lower value; activity change, negative = inhibition, % (test concentration not listed); 0.8% of 37,000 active; AID 1224904;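 active means mean inhibition of at least 10% in the main channel, exceeding the control channel by a set limit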
A number is an active result; i = inactive; ! = a repeat was not active. This excerpt belongs to a sample that is enriched for hits.

SMILES	DUX4 inh
C[C@@H]1CN([C@H](C)CO)C(=O)CCCn2cc(nn2)CO[C@H]1CN(C)Cc1ccc(C(F)(F)F)cc1	i
COCC#Cc1cnc2c(c1)C(=O)N([C@H](C)CO)C[C@H](C)[C@H](CN(C)C(=O)c1cnccn1)O2	i
Cc1noc(C)c1NC(=O)N(C)C[C@@H]1OCCCC[C@H](C)Oc2ccc(NC(=O)Nc3cccc4ccccc34)cc2C(=O)N([C@@H](C)CO)C[C@H]1C	i
CNC[C@@H]1Oc2ccc(NC(=O)NC3CCCCC3)cc2CC(=O)N([C@H](C)CO)C[C@H]1C	i
COc1ccccc1CN1CC[C@@H]2[C@@H](CO)Nc3ccc(-c4cccc(F)c4)cc3[C@@H]21	-23.5
CC=Cc1ccc2n(c1=O)C[C@@H]1[C@@H](CO)[C@H](C(=O)N3CCCCC3)N(Cc3ccccc3OC)[C@H]21 (mixture of isomers)	i
COc1ccc2c3c(n(C)c2c1)[C@@H](CO)N(CC1CC1)CC31CN(C(=O)c2ccccc2)C1	-32.1
CC=Cc1ccc2n(c1=O)C[C@H]1[C@H](CO)[C@@H](C(=O)NCCC)[C@@H]2N1S(=O)(=O)c1cn(C)cn1 (mixture of isomers)	i
C[C@H](CO)N1C[C@H](C)[C@@H](CN(C)Cc2cccc(O)c2)OCc2ccccc2-c2ccccc2C1=O	i
COCC(=O)N1CC(=O)N2[C@H](C1)[C@H](c1ccc(C#Cc3cccnc3)cc1)[C@@H]2CO	i
O=S(=O)(c1ccccc1)N1CCCCN2[C@H](CO)[C@H](c3ccc(C#CC4CCCC4)cc3)[C@H]2C1	-19.4
C/C=C/c1ccc([C@@H]2[C@@H](CO)N3CCCCN(S(=O)(=O)c4ccc(F)cc4)C[C@@H]23)cc1	i
C[C@@H](O)C#Cc1ccc([C@H]2[C@H]3CN(S(=O)(=O)c4ccccc4)CCCCN3[C@H]2CO)cc1	i
CC(=O)N1CC(=O)N2[C@H](CO)[C@@H](c3ccc(C#Cc4cccnc4)cc3)[C@H]2C1	i
COc1ccc2c3c(n(C)c2c1)[C@@H](CO)N(CC1CC1)CC31CCN(C(=O)CC2CC2)CC1	i
CO[C@@H]1CN(C)C(=O)c2cc(C#N)ccc2OC[C@H]2O[C@@H](CC[C@H]2OC)CCN(C)C(=O)[C@H]1C	i
COc1ccc(S(=O)(=O)N2[C@@H]3CNC[C@H]2C3c2ccc(-c3ccncc3)cc2)cc1 (stereo not given in full)	i
COc1cccc(S(=O)(=O)N2CCCCN3[C@H](C2)[C@H](c2ccc(-c4cccnc4)cc2)[C@@H]3CO)c1	-35
O=S(=O)(c1ccccc1)N1[C@@H]2CNC[C@H]1C2c1ccc(-c2cccnc2)cc1 (stereo not given in full)	-11!
CC[C@H]1C/C=C\C[C@@H](c2ccc(OC)cc2OC)NC(=O)[C@H](C)CC(=O)N1	i
CC(=O)N1CC(=O)N2[C@H](CO)[C@H](c3ccc(C#Cc4cccnc4)cc3)[C@H]2C1	-20
OC[C@H]1[C@@H](c2ccc(C#Cc3cccnc3)cc2)[C@@H]2CN(Cc3ccccc3F)CCCCN12	-50.6
C/C=C/c1ccc(C2[C@@H]3CN(S(=O)(=O)c4ccccc4F)C[C@H]2N3)cc1 (stereo not given in full)	i
O=C(Cc1ccncc1)N1CC[C@@H]2[C@@H](CO)Nc3ccc(-c4cccc(F)c4)cc3[C@@H]21	i
O=S(=O)(c1cccs1)N1CCCCN2[C@H](C1)[C@H](c1ccc(Br)cc1)[C@@H]2CO	i
SMILES	DUX4 inh
CCCNC(=O)[C@H]1[C@H](CO)[C@H]2Cn3c(ccc(-c4ccccc4F)c3=O)[C@H]2N1C(=O)C1CCC1	i
CO[C@H]1CN(C)C(=O)c2cc(NC(=O)CC(F)(F)F)ccc2OC[C@@H](C)NC[C@@H]1C	i
C/C=C/c1ccc([C@H]2[C@@H](CO)N3CCCCN(C(=O)Nc4ccc(OC)cc4)C[C@H]23)cc1	i
Cc1cccc(-c2ccc([C@H]3[C@H]4CN(C(=O)c5cnccn5)CC(=O)N4[C@H]3CO)cc2)c1	i
C[C@H]1CN([C@@H](C)CO)C(=O)c2ccccc2-c2ccccc2CO[C@@H]1CN(C)Cc1cccc(C(F)(F)F)c1	-37
COCC(=O)N1CC2(C1)[C@@H](c1ccc(-c3cccc(F)c3)cc1)[C@H](CO)N2C(=O)COC	i
CC(C)(O)C#Cc1ccc([C@H]2[C@H]3CN(Cc4ccccc4F)CCCCN3[C@H]2CO)cc1	i
O=S(=O)(c1ccccc1)N1CCCCN2[C@H](CO)[C@@H](c3ccc(C#CC4CCCC4)cc3)[C@@H]2C1	i
CC(=O)NC[C@@H]1[C@H](c2ccc(-c3cccc(F)c3)cc2)[C@@H](CO)N1C(C)=O	i
CO[C@H](CN(C)C(=O)Nc1ccc(F)cc1)[C@@H](C)CN(Cc1ccccc1Cl)[C@H](C)CO	i
CO[C@@H](CN(C)C(=O)c1ccccc1F)[C@@H](C)CN([C@H](C)CO)S(=O)(=O)c1ccc(Cl)cc1	i
c1cncc(CN2C[C@@H]3N[C@H](C2)C3c2ccc(-c3cccnc3)cc2)c1 (stereo not given in full)	i
COCC(=O)N1CC(=O)N2[C@H](CO)[C@H](c3ccc(C#Cc4cccnc4)cc3)[C@H]2C1	-22
